In PubChem BioAssay:
For some assays here: Measured potencies and affinities stand elsewhere. The source made the active and inactive calls.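 Rule for the calls, unless noted: active = membrane potential signal rise above negative control mean plus 3 SD in both duplicates, also active in the earlier TRPC4 screen; inactive = the rest.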

Legend:
[1] = tested on: TRPC4 beta (transient receptor potential cation channel C4), mouse; test: TRPC4 cation channel opening, retest – cell-based, Fluo4 calcium, HEK293 TRPC4beta/mu-opioid, duplicates, 10 µM, confirmation (AID 2426;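 active = fluorescence ratio normalized to control raised more than 50% in primary screen plus both repeat runs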); details: Fluo4 calcium fluorescence, at 10 µM; active compounds read high
[2] = tested on: transient receptor potential cation channel C4 beta (TRPC4), mouse; test: TRPC4 cation channel opening, second retest – cell-based, second round, Fluo4, HEK293 TRPC4beta/mu-opioid, 1 µM, confirmation (AID 2461;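 active = primary screen active and over 50% activation in each of two duplicate runs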); details: Fluo4 calcium fluorescence, at 1 µM; active compounds read high
[3] = tested on: TRPC4 (transient receptor potential cation channel C4 beta), mouse; test: potentiation of DAMGO EC20 TRPC4 response – cell-based, second round, Fluo-4, HEK293 TRPC4beta/mu-opioid, 1 µM, confirmation (AID 2554;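 active = primary screen hit whose fluorescence ratio, in both repeats, exceeds the weak agonist control mean by 3 SD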); details: DAMGO EC20, Fluo-4 calcium flux, at 1 µM; active compounds read high
[4] = tested on: TRPC4 beta (transient receptor potential cation channel C4), mouse; test: potentiation of DAMGO EC20 TRPC4 response – cell-based, Fluo-4, HEK293 TRPC4beta/mu-opioid, confirmation (AID 2555;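 active = primary screen hit whose calcium fluorescence ratio, in both repeats, exceeds the weak agonist control mean by 3 SD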); details: DAMGO EC20, Fluo-4 calcium flux, at 10 µM; active compounds read high
[5] = target: Short transient receptor potential channel 4 (Mus musculus) (UniProt Q9QUQ5); test: blockers of DAMGO-evoked TRPC4 calcium flux – cell-based, Fluo4, HEK293 TRPC4beta/mu-opioid, confirmation (AID 2636;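 active = calcium signal cut by more than 3 SD below the full-agonist control yet still positive, in both repeats and the earlier primary screen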); details: at 10 µM; active compounds read high
Short transient receptor potential channel 4 (Mus musculus), sequence (Q9QUQ5 whole entry, looked up): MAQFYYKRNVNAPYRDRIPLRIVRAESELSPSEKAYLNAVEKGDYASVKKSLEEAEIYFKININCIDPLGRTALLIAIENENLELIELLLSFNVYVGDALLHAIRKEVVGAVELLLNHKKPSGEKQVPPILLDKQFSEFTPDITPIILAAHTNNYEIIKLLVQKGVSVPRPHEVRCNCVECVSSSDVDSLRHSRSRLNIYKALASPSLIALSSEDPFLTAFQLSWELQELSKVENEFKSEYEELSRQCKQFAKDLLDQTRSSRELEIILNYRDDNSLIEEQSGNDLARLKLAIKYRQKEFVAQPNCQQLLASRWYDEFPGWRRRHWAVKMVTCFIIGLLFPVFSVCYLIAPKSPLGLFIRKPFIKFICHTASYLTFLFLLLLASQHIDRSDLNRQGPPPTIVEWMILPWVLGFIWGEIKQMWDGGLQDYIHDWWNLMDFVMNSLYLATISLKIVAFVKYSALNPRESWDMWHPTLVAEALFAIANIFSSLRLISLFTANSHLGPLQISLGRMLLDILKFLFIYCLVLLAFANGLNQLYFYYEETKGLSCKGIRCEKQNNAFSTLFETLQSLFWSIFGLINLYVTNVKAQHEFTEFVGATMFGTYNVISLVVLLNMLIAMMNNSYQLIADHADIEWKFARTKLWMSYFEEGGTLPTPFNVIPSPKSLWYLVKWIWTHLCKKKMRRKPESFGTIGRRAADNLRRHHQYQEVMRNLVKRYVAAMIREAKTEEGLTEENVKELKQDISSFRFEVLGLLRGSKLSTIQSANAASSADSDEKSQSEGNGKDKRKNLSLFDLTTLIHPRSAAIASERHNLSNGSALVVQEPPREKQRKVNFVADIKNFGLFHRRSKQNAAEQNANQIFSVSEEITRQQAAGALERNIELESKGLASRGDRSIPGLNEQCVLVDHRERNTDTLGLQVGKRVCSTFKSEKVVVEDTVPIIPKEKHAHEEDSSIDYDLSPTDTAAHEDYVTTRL

[6] = target: Short transient receptor potential channel 4 (Mus musculus) (UniProt Q9QUQ5); test: blockers of DAMGO-evoked TRPC4 calcium flux – cell-based, second round, Fluo4, HEK293 TRPC4beta/mu-opioid, 1 µM, confirmation (AID 2637;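 active = calcium signal ratio cut to more than 3 SD under the fully stimulated control mean yet still positive, in both repeats and the primary screen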); details: at 1 µM; active compounds read high
[7] = target: Short transient receptor potential channel 4 (Mus musculus) (UniProt Q9QUQ5); test: calcium entry via TRPC4 opening agents – cell-based, HEK293 TRPC4/mu-opioid, Fluo-4 calcium, dose response (AID 434937;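 active = primary screen activator hit with a dose response curve and TRPC4 channel activation at any tested dose; inactive = no activation, no dose response, or not a primary hit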)
[8] = target: Short transient receptor potential channel 4 (Mus musculus) (UniProt Q9QUQ5); test: potentiation of DAMGO-evoked TRPC4 calcium signal – cell-based, HEK293 TRPC4/mu-opioid, Fluo-4 calcium, EC20 DAMGO, dose response (AID 434941;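 active = earlier screen potentiator hit that boosts the TRPC4 ion channel at some dose, with a dose response; inactive = no potentiation, no dose response, or not a prior hit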;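 note: calcium entry triggered by an EC20 dose of DAMGO at the co-expressed mu-opioid receptor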)
[9] = target: Short transient receptor potential channel 4 (Mus musculus) (UniProt Q9QUQ5); test: block of DAMGO-driven TRPC4 calcium entry – cell-based, HEK293 TRPC4/mu-opioid, Fluo-4 calcium, dose response (AID 434942;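 active = primary screen inhibitor hit that blocks the TRPC4 channel at some tested dose, yielding a dose curve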)
[10] = target: Short transient receptor potential channel 6 (Mus musculus) (UniProt Q61143); test: TRPC6 blockade by TRPC4 inhibitor hits – cell-based, HEK293, membrane potential dye, duplicate, selectivity assay for TRPC4 inhibitor project, confirmation (AID 434948;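 active = active in primary screen and both duplicates, each dropping signal beyond three positive-control SD with fluorescence still positive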); details: HEK293 TRPC6, membrane potential dye fluorescence, at 10 µM, stimulated with maximal-effect acetylcholine; active compounds read high
Short transient receptor potential channel 6 (Mus musculus), sequence (Q61143 whole entry, looked up): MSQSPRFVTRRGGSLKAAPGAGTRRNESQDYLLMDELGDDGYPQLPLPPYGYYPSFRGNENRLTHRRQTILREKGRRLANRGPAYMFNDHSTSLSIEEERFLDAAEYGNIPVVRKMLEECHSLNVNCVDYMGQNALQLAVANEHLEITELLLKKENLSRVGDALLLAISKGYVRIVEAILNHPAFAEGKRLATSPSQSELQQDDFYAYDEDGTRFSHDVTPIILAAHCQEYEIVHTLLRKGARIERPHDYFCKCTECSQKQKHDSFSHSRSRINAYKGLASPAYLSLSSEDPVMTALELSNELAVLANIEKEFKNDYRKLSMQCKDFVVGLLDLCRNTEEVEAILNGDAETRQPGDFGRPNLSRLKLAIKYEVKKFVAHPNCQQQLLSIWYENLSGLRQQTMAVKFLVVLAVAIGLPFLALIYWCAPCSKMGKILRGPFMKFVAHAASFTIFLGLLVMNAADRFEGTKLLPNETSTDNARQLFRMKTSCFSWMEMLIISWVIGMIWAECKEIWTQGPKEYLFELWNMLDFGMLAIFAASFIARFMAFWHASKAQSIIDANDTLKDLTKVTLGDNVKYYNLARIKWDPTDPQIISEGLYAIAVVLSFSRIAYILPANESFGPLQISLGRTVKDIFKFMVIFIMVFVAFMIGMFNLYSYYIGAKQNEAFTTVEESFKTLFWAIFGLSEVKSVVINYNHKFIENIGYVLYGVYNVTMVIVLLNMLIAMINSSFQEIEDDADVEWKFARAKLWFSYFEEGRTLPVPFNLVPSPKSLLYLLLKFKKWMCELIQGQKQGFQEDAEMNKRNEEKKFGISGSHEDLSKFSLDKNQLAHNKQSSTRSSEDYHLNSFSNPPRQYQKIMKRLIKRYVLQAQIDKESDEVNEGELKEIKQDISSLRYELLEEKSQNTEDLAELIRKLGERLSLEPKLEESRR

[11] = target: Short transient receptor potential channel 6 (Mus musculus) (UniProt Q61143); test: TRPC6 opening by TRPC4 activator hits – cell-based, HEK293, membrane potential dye, duplicate, selectivity assay for TRPC4 activator project, confirmation (AID 434950); details: HEK293 TRPC6, membrane potential fluorescence, at 10 µM; activation: active compounds read high; outcome: activation
[12] = target: Short transient receptor potential channel 6 (Mus musculus) (UniProt Q61143); test: positive modulators of mouse TRPC6 channel – HEK293 cells, membrane potential dye, duplicate, selectivity assay for TRPC4 potentiator project, confirmation (AID 434952;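 active = compound raising the membrane signal above positive-control mean plus 3 SD in both repeats, and a primary screen hit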); details: HEK293 TRPC6, membrane potential dye fluorescence, at 10 µM, maximal acetylcholine added after compound; active compounds read high
[13] = target: Short transient receptor potential channel 4 (Mus musculus) (UniProt Q9QUQ5); test: calcium flux activators in TRPC4/5HT1a cells, counter-screen for TRPC4 activator project, cell-based, second counter screen, HEK293 TRPC4/5HT1a, Fluo-4 (AID 434977;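 active = calcium signal rise above buffer-control mean plus 5 SD in both duplicates, and also a hit in the primary screen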); details: Fluo-4 calcium flux, at 10 µM; active compounds read high
[14] = serotonin-gated TRPC4 signal block – cell-based, second counter screen, HEK293 TRPC4/5HT1a, Fluo-4, counter-screen for TRPC4 inhibitor project, confirmation (AID 434978;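 active = primary screen active whose calcium signal fell more than 3 SD beyond the full-serotonin control mean in both duplicate plates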;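 note: serotonin given first at submaximal then at maximal dose after compound preincubation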); details: Fluo-4 calcium flux, at 10 µM, serotonin added to trigger calcium flux; active compounds read high
[15] = tested on: TRPC4 (mouse), co-expressed with 5HT1a in HEK293; test: enhancement of serotonin-evoked TRPC4 response – cell-based, second counter screen, HEK293 TRPC4/5HT1a, Fluo-4, counter-screen for TRPC4 potentiator project, confirmation (AID 434979;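 active = signal rise over 3 SD above mean of control wells given weak agonist, in both repeats and first screen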); details: Fluo-4 calcium flux, at 10 µM, serotonin added at its EC20 dose; active compounds read high
[16] = nonspecific calcium rise without TRPC4 – cell-based, HEK293 mu-opioid receptor line, counter-screen for TRPC4 activator project, confirmation (AID 449723;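 active = hit in primary screen, with calcium signal over 5 SD above buffer well mean in both duplicates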;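 note: counter screen cells carry the mu-opioid receptor alone and lack TRPC4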); details: HEK293 mu-opioid cells, Fluo-4 calcium fluorescence, at 10 µM; active compounds read high
[17] = nonspecific potentiation of DAMGO calcium response – cell-based, HEK293 mu-opioid receptor line, counter-screen for TRPC4 allosteric potentiator project, confirmation (AID 449724;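 active = calcium signal rise more than 3 SD above the low-dose agonist control mean, in both duplicate plates and the primary screen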); details: HEK293 mu-opioid receptor cells, Fluo-4 calcium flux, at 10 µM, compound added before EC20 DAMGO stimulus; active compounds read high

Cc1cc(C)c(C)c(S(=O)(=O)NCc2ccco2)c1C
inactive: outcome [1] | outcome [2] | outcome [3] | outcome [4] | outcome [5] | outcome [6] | outcome [7] | outcome [8] | outcome [9] | outcome [10] | outcome [11] | outcome [12] | outcome [13] | outcome [14] | outcome [16] | outcome [17]
active: potentiation [15] 28.1%

Cc1[nH]n2c(=O)c3c(nc2c1-c1ccccc1)CCC3
inactive: outcome [1] | outcome [2] | outcome [3] | outcome [4] | outcome [6] | outcome [7] | outcome [8] | outcome [9] | outcome [10] | outcome [11] | outcome [12] | outcome [13] | outcome [14] | outcome [15] | outcome [16] | outcome [17]
active: inhibition [5] 76%

Cc1cc(Cl)ccc1OC(C)C(=O)Nc1ccccc1N1CCOCC1 (centres undefined)
inactive: outcome [1] | outcome [2] | outcome [3] | outcome [5] | outcome [6] | outcome [7] | outcome [8] | outcome [9] | outcome [10] | outcome [11] | outcome [12] | outcome [13] | outcome [14] | outcome [15] | outcome [16]
active: potentiation [4] 25% | activation [17] 1140%

Cc1cc(C)c(C)c(OCCCOc2cccc3cccnc23)c1
inactive: outcome [1] | outcome [2] | outcome [3] | outcome [4] | outcome [5] | outcome [6] | outcome [7] | outcome [8] | outcome [9] | outcome [10] | outcome [11] | outcome [12] | outcome [13] | outcome [14] | outcome [16] | outcome [17]
active: potentiation [15] 19%

COc1cccc(C(=O)Oc2ccc(/C=N/Nc3ccc(C(=O)O)cc3)cc2OC)c1
inactive: outcome [1] | outcome [2] | outcome [3] | outcome [4] | outcome [5] | outcome [6] | outcome [7] | outcome [8] | outcome [9] | outcome [10] | outcome [11] | outcome [12] | outcome [13] | outcome [14] | outcome [15] | outcome [16] | outcome [17]

O=C(Nc1cccc(C(F)(F)F)c1)c1cccc(NS(=O)(=O)c2ccc(O)c(C(=O)O)c2)c1
inactive: outcome [1] | outcome [2] | outcome [3] | outcome [4] | outcome [5] | outcome [6] | outcome [7] | outcome [8] | outcome [9] | outcome [10] | outcome [11] | outcome [12] | outcome [13] | outcome [14] | outcome [15] | outcome [16] | outcome [17]

Cc1cc(Nc2ccc3c(c2)OCCO3)c2cc(Cl)ccc2n1
inactive: outcome [1] | outcome [2] | outcome [3] | outcome [4] | outcome [5] | outcome [6] | outcome [7] | outcome [8] | outcome [9] | outcome [10] | outcome [11] | outcome [12] | outcome [13] | outcome [14] | outcome [15] | outcome [16] | outcome [17]
